# Inconclusive results are not listed. Active and inactive are the calls of the source. How the source made its calls: active means hit-call score of the fitted dose curve at least 0.9, where 1 is the maximum; inconclusive means response in the unintended direction; inactive means score below 0.9.
# Target: human Peroxisome Proliferator-activated Receptor delta (PPARd), PPARD (gene 5467) (UniProt Q03181)
# Experiment: ATG_PPARd_TRANS: Attagene TRANS-FACTORIAL HepG2 Assay for human Peroxisome Proliferator-activated Receptor delta (PPARd) (AID 2283002)
# Description: ATG_TRANS is a cell-based, multiplexed-readout assay that uses HepG2, a human liver cell line, with measurements taken at 24 hours after chemical dosing in a 24-well plate.ATG_PPARd_TRANS is one of 30 assay component(s) measured or calculated from the ATG_TRANS assay. It is designed to make measurements of mRNA induction, a form of inducible reporter, as detected with fluorescence intensity signals by Reverse transcription polymerase chain reaction (RT-PCR) and Capillary electrophoresis technology.Data from the assay component ATG_PPARd_TRANS was analyzed into 1 assay endpoint. This assay endpoint, ATG_PPARd_TRANS, was analyzed in the positive analysis fitting direction relative to DMSO as the negative control and baseline of activity. Using a type of inducible reporter, measures of mRNA for gain-of-signal activity can be used to understand the reporter gene at the transcription factor-level as they relate to the gene PPARD. Furthermore, this assay endpoint can be referred to as a primary readout, because this assay has produced multiple assay endpoints where this one serves a reporter gene function. To generalize the intended target to other relatable targets, this assay endpoint is annotated to the nuclear receptor intended target family, where the subfamily is non-steroidal.
# Human liver HepG2 cells are transiently transfected with multiple reporter transcription units (MRTUs) in 6-well plates using FuGene 6 reagent (Roche; 3 ml FuGene/1 mg DNA). The MRTU constructs are regulated by a cis-regulating element (promoter). […] A major difference between the CIS and TRANS system is that in CIS activities of endogenous TFs are measured, whereas the TRANS assay evaluates changes in activities of exogenous, chimeric NR-Gal4 proteins. […] At the end of 24 hour incubation, total RNA was isolated using TriZol reagent (Invitrogen). The isolated RNA is then reverse-transcribed using oligo(dT) primer and Mo-MLV reverse transcriptase (Invitrogen) with DNAse I (Ambion) treatment for 30 min. The one-tenth of the produced cDNA was amplified by PCR using Taq DNA polymerase (Invitrogen) and two reporter sequence-specific primers. The PCR products were fluorescently labeled by primer extension with 6-arboxyfluorescein (6-FAM) 5'-labeled reporter sequence-specific primer (2 min at 95 C, 20 s at 68 C and 10 min at 72 C) and these products were digested with 5U of HpaI (New England Biolabs) for 2h at 37 C. The fragments were purified using Qiaquick PCR columns (Qiagen), analyzed on an ABI 3130xL genetic analyzer (Applied Biosystems) with peak positions identified by using a set of X-rhodamine (ROX)-labeled MapMarker1000 molecular weight standards (BioVentures). The raw capillary electrophoresis data was processed using Attagraph software (Attagene).
# human Peroxisome Proliferator-activated Receptor delta (PPARd), PPARD (gene 5467), sequence (Q03181 whole entry, looked up): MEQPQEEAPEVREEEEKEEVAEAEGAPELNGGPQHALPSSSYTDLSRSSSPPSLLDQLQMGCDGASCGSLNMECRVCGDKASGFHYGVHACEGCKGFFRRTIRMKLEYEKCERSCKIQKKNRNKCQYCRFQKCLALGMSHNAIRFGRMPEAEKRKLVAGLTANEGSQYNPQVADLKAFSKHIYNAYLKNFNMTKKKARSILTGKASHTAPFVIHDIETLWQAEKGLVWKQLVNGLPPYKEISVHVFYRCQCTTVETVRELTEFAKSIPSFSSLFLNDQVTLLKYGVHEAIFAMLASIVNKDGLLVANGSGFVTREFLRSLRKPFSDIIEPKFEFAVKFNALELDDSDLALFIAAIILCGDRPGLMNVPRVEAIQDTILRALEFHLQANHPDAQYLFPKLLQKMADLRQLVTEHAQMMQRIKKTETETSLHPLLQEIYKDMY
row,Compound,outcome
1,O=C(O)[C@H](O)[C@@H](O)C(=O)O,inactive
2,O=C(O)CO,inactive
3,Cc1ncc([C@@H](CCCCCCc2ccc3c(n2)NCCC3)CC(=O)O)cn1,inactive
4,OCCNCCO,inactive
5,c1ccc2cc3ccccc3cc2c1,inactive
6,S=P(N1CC1)(N1CC1)N1CC1,inactive
7,c1ccc2c(c1)-c1cccc3c1c-2cc1ccccc13,inactive
8,C[Si](C)(C)C(F)(F)C(F)(F)C(F)(F)F,inactive
9,O=C(N[C@H](CO)[C@H](O)c1ccc([N+](=O)[O-])cc1)C(Cl)Cl,inactive
10,CCOC(N)=O,inactive
11,O=C(Cl)C(F)(F)C(F)(F)C(F)(F)C(=O)Cl,inactive
12,OCCC(F)(F)C(F)(F)C(F)(F)C(F)(F)F,inactive
13,CC(C)c1nnc2ccc(-c3ocnc3-c3cc(F)ccc3F)cn12,inactive
14,NCC(F)(F)C(F)(F)C(F)(F)C(F)(F)F,inactive
15,c1ccc(C(O[C@@H]2CCCN(CCc3ccc4c(c3)OCO4)C2)c2ccccc2)cc1,inactive
16,Cc1nccn1-c1ccc(Sc2cccc(C3(C(N)=O)CCOCC3)c2)cc1,inactive
17,O=S1(=O)CCCO1,inactive
18,CCOc1ccc2[nH]cc(C(=O)NCc3ccccc3)c(=O)c2n1,inactive
19,OCc1c[nH]c2ccccc12,inactive
20,CCCCCOC(C)=O,inactive

row,Compound,outcome
1,CCCc1ccccc1,inactive
2,O=c1[nH]cnc2c1ncn2[C@H]1CC[C@@H](CO)O1,inactive
3,CCN(CC)C(=S)SSC(=S)N(CC)CC,inactive
4,CCc1cccc(CC)c1N,inactive
5,Nc1ccn([C@@H]2O[C@H](CO)[C@@H](O)[C@@H]2O)c(=O)n1,inactive
6,NC(N)=O,inactive
7,CCCCOC(=O)c1ccccc1,inactive
8,FC(F)(F)C(F)(F)C(F)(F)C(F)(F)C(F)(F)C(F)(F)I,inactive
9,Cc1cccc(O)c1C,inactive
10,FC(F)(F)COC(OCC(F)(F)F)OCC(F)(F)F,inactive
11,FC(F)=C(F)C(F)(F)C(F)(F)C(F)(F)C(F)(F)C(F)(F)C(F)(F)F,inactive
12,CCCOc1ccc(S(=O)(=O)N2CCN(CC)CC2)cc1-c1nc2c(CC)n(Cc3ccccn3)nc2c(=O)[nH]1,inactive
13,O=C(O)c1ccc2c(c1)nc(C(=O)NC1CCN(C3CC3)CC1)n2Cc1cc(-c2ccc(Cl)s2)on1,inactive
14,CNC(C)=O,inactive
15,Cc1nc(-c2ccccn2)ncc1C(=O)Nn1cc(C)c2cc(F)ccc21,inactive
16,OCC(CO)(CO)CO,inactive
17,FC(F)C(F)(F)COCC1CO1 (stereo not given),inactive
18,CCCCCCCC1CCC(=O)O1 (stereo not given),inactive
19,C=CCc1cc(S(=O)(=O)c2ccc(O)c(CC=C)c2)ccc1O,inactive
20,CCCCC(CC)C(=O)OCCOCCOCCOC(=O)C(CC)CCCC (stereo not given),inactive
